Test results reported in PubChem BioAssay (NCATS).
Records with an inconclusive call do not appear. Where a call stands in place of a potency, no number is given. Active and inactive are the calls of the source. Unless noted, calls come from the whole dose curve; as a rule, active = well fitted curve in the direction sought with a large enough effect; inconclusive = small, poorly fitted or top-dose-only effect, or another doubt; inactive = no such curve, though single readings can be large; an effect the other way counts as inactive or inconclusive.

Legend:
[1] = Nrf2 qHTS screen for inhibitors: Validation (AID 493153; active = well fitted inhibition curve with a large enough effect in the main read-out, with a control signal flat, not every such curve was filed as active); settings: Potency: luciferase luminescence; viability change: measured here: cytotoxicity max response
Outline: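 Concentration-response test in A549 ARE_Fluc reporter cells (5% FBS OPTI-MEM), compound exposure 18-24 h at 37°C, 5% CO2. Cell viability measured first by CellTiter-Fluor fluorescence; ARE-driven luciferase luminescence then measured as Nrf2 activity.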

[2] = qHTS for Inhibitors of Cell Surface uPA Generation: Validation Assay (AID 493164);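 note: RAW 264.7 macrophage cells exposed to compound for 18 h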
Outline: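 Compounds are titrated over seven points (2.45 nM–38.3 uM final) onto pre-plated RAW 264.7 cells and incubated for 18 h. Retained intracellular ATP, measured with ATP-Lite, indicates blocked lethal factor entry.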

[3] = molecular target: Galactokinase (Homo sapiens) (UniProt P51570); test: qHTS Validation Assay for Inhibitors of Human Galactokinase (GALK) (AID 493189)
Galactokinase (Homo sapiens), sequence (P51570 whole entry, looked up): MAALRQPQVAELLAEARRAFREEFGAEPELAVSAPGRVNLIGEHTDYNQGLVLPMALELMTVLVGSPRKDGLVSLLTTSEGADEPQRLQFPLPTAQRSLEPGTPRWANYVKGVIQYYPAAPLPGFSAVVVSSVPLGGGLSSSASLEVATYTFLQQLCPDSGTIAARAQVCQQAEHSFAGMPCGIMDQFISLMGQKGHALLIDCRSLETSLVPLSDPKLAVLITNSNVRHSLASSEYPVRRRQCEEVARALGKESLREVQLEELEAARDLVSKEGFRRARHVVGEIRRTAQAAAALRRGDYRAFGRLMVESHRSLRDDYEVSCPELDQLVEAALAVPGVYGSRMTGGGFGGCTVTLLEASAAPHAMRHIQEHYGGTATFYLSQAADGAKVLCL
Outline: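 Enzyme activity is inferred from ATP consumption: human GALK phosphorylates galactose (100 uM) using 35 uM ATP for 1 h at room temperature, and luciferase-based Kinase-Glo Plus reports unconsumed ATP.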

[4] = Validation screen for small molecules that induce DNA re-replication in SW480 colon adenocarcinoma cells (AID 504364)
Outline: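 Read-out: total Hoechst intensity of nuclei by fluorescence scanning imager; hits raise the fraction of nuclei with elevated DNA content. Cells received compound for 48 hr at 37 C before a 40 min stain.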

[5] = molecular target: Peptidyl-prolyl cis-trans isomerase NIMA-interacting 1 (Homo sapiens) (UniProt Q13526); test: qHTS Validation Assay to Find Inhibitors of Pin1 (AID 504536; active = well fitted inhibition curve with a large enough effect in the polarisation, with a control signal flat, not every such curve was filed as active; the % refers to the polarisation)
Peptidyl-prolyl cis-trans isomerase NIMA-interacting 1 (Homo sapiens), sequence (Q13526 whole entry, looked up): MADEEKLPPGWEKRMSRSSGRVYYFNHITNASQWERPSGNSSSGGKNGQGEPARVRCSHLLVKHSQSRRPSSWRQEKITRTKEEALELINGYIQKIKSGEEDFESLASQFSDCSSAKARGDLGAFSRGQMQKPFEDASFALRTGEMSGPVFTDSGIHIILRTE
Outline: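 Fluorescence polarization competition: compounds (titration) displace HiFluor-488-labeled Pin1-1b peptide from Pin1 (0.3 uM final) in pH 7.5 HEPES buffer with DTT, 10 min at room temperature; %Activity normalized to no-enzyme wells, curves fitted.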

[6] = molecular target: Phosphoglycerate kinase, glycosomal (Trypanosoma brucei brucei) (UniProt P07378); test: qHTS Validation Assay to Find Inhibitors of Phosphoglycerate Kinase (AID 504547)
Phosphoglycerate kinase, glycosomal (Trypanosoma brucei brucei), sequence (P07378 whole entry, looked up): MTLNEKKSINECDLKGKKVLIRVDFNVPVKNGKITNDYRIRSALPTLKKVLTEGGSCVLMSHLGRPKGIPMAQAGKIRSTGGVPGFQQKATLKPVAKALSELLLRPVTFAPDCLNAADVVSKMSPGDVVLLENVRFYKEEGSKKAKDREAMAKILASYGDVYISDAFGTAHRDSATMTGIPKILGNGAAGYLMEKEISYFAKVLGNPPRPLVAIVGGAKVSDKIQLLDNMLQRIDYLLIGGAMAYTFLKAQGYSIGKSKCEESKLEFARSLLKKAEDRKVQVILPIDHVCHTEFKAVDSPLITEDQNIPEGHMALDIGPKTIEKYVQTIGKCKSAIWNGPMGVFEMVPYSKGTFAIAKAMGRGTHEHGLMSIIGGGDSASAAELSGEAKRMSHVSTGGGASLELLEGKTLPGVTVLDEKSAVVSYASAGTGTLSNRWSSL
Outline: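 Compounds are pinned into the substrate/PGK mixture, and GAPDH (100nM final) is added to start the reaction by producing 1,3-BPG. After 60 minutes at room temperature, Kinase-Glo Plus is added and luminescence is measured 10 minutes later.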

[7] = molecular target: phosphoglycerate mutase (Leishmania major) (UniProt Q4Q090); test: qHTS Validation Assay to Find Inhibitors of Phosphoglycerate Mutase (AID 504548); settings: Potency: inhibition qHTS; note: series mostly up to about 58 µM
phosphoglycerate mutase (Leishmania major), sequence (Q4Q090 1-553): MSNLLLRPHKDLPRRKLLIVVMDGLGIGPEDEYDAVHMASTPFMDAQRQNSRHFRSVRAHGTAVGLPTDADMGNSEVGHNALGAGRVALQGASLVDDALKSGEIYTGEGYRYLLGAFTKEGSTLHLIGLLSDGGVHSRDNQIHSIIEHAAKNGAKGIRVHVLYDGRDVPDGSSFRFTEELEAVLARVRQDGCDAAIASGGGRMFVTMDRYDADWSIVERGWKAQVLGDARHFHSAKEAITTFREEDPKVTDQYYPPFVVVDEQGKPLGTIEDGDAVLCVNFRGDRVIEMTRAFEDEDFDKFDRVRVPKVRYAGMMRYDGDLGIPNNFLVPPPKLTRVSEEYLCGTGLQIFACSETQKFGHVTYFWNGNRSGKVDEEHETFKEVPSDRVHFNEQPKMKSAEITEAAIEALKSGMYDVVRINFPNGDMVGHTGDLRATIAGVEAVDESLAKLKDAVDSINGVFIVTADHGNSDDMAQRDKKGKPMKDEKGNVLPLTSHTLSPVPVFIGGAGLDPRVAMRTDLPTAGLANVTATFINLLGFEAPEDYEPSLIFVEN
Outline: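 Lm PGAM at 1.25 nM final with substrate in 100 mM TEA pH 7.6, 5 mM MgCl2, 0.01% Tween-20; 45 min at room temperature. Kinase-GloPlus added, 10 min, end-point luminescence read.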

[8] = molecular target: Ubiquitin carboxyl-terminal hydrolase 1 (Homo sapiens) (UniProt O94782); test: Inhibitors of USP1/UAF1: Pilot qHTS (AID 504865); note: nearly all actives have a fitted effect of over 35% in size; note: potency is the fitted concentration of half-maximal effect
Ubiquitin carboxyl-terminal hydrolase 1 (Homo sapiens), sequence (O94782 whole entry, looked up): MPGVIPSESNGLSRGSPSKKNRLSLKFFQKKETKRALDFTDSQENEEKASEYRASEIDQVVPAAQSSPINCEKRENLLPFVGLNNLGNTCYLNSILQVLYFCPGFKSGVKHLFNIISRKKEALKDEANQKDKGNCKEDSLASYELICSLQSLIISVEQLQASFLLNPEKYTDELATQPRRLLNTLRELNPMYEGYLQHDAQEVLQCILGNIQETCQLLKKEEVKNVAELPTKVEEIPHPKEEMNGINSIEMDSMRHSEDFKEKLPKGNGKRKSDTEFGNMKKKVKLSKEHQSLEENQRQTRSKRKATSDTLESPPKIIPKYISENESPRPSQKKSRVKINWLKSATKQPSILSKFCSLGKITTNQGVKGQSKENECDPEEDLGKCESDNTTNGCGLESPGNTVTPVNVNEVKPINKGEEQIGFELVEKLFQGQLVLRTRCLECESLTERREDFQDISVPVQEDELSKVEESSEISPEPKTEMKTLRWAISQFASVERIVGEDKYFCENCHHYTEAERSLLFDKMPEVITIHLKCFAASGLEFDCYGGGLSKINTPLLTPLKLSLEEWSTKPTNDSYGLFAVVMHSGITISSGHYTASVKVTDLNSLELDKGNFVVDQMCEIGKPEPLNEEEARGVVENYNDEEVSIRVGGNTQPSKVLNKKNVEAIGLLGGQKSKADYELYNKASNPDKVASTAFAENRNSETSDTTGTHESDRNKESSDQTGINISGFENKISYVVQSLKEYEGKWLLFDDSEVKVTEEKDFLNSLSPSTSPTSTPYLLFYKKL
Outline: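 Enzyme-free wells gave the negative control, while test wells held 1nM USP1/UAF1 preincubated with compound for 15 min at room temperature. Ub-Rho at 150nM final started the reaction, and fluorescence at 480/540 nm was recorded kinetically.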

[9] = qHTS for Inhibitors of ATXN expression: Validation of Cytotoxic Assay (AID 588349)
Outline: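 Cytotoxicity counter-screen: HEK293 cells exposed to compound titrations, 72 hr, 37 degrees C. Read-out is intracellular ATP (CellTiter Glo luminescence) as a viability measure.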

[10] = qHTS for Inhibitors of ATXN expression: Validation (AID 588378); note: series mostly up to about 57 µM; nearly all actives have a fitted effect of over 75% in size
Outline: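 After a 2 h attachment and 24 h compound incubation, HEK293-ATXN2-FFLuc wells are read for fluorescence at 405 nm excitation/525 nm emission as a viability measure, then for Bright-Glo luminescence reflecting ATXN2 expression.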

[11] = molecular target: DNA dC->dU-editing enzyme APOBEC-3G (Homo sapiens) (UniProt Q9HC16); test: qHTS for inhibitors of Vif-A3G interactions: Validation (AID 588379)
DNA dC->dU-editing enzyme APOBEC-3G (Homo sapiens), sequence (Q9HC16 whole entry, looked up): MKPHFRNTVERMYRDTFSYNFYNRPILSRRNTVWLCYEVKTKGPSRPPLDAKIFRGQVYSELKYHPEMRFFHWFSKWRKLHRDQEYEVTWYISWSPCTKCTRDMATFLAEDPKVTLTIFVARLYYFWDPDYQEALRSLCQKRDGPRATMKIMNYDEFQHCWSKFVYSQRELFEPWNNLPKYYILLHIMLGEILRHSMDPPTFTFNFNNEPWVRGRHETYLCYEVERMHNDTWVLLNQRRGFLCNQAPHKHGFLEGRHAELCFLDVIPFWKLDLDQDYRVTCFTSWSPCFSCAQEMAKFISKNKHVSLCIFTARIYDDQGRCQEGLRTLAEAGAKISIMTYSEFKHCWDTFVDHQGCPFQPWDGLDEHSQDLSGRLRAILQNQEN
Outline: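 Yellow fluorescence (Ex 488, Em 500-530) of Vif-coexpressing HeLa A3G-eYFP cells, scanned by Acumen cytometer, reports blocked A3G degradation. Cells plated at 700/well overnight at 37 deg C before compound addition, then a further overnight compound incubation at 37 deg C.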

[12] = molecular target: Bile acid receptor (Homo sapiens) (UniProt Q96RI1); test: qHTS assay for small molecule antagonists of farnesoid X receptor signaling (AID 588526; calls by dose curve)
Bile acid receptor (Homo sapiens), sequence (Q96RI1 whole entry, looked up): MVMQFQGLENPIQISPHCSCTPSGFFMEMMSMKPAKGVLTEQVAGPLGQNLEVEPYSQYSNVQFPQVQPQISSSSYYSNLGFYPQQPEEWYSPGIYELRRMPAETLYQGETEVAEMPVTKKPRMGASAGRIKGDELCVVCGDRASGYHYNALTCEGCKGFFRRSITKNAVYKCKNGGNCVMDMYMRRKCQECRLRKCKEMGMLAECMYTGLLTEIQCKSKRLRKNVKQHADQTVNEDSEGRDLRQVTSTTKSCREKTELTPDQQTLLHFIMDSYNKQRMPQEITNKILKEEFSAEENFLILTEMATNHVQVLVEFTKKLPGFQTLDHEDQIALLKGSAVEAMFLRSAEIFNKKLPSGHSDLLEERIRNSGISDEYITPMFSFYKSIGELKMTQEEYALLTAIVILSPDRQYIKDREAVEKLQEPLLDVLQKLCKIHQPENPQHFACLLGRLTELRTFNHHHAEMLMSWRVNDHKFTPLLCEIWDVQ
Outline: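 Antagonist mode: titrated compounds tested against chenodeoxycholic acid stimulation (normalized to 50 uM CDCA and DMSO) in GeneBLAzer HEK293T cells for 16 h. Beta-lactamase read by CCF4 fluorescence; IC50 from Hill fits.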

[13] = molecular target: Glucocorticoid receptor (Homo sapiens) (UniProt P04150); test: qHTS assay for small molecule agonists of glucocorticoid receptor signaling (AID 588532; active = well fitted curve in the direction sought with a large enough effect in the signal ratio, with a control signal flat; the % refers to the signal ratio); settings: HeLa MMTV-bla, beta-lactamase ratio, agonist, 18 h; stronger effect = higher value; percent of dexamethasone control, DMSO zero
Glucocorticoid receptor (Homo sapiens), sequence (P04150 whole entry, looked up): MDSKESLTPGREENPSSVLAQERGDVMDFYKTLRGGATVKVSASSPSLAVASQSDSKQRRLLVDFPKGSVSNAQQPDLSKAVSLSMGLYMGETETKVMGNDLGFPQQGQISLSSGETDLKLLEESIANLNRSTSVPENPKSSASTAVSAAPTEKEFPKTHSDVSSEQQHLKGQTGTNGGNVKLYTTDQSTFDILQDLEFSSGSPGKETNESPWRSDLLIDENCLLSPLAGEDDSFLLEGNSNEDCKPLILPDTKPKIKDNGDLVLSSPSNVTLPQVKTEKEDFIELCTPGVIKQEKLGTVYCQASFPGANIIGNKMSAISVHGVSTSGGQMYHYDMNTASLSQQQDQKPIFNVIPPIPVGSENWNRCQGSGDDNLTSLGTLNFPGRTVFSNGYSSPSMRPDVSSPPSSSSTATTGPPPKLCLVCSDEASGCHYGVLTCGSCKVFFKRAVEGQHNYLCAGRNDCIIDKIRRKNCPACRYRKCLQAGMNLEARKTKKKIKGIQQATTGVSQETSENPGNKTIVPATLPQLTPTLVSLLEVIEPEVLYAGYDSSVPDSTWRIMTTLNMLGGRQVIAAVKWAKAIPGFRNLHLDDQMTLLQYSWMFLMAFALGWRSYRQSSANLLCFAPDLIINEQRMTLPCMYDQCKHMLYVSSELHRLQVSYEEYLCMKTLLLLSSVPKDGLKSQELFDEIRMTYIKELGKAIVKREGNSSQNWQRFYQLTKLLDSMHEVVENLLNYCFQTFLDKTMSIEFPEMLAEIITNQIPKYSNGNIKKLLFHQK
Outline: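 HeLa GRE-bla reporter cells; 18 h compound exposure at 37 C; 2 h CCF4 loading at room temperature; fluorescence at 460 and 530 nm; EC50 by Hill equation.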

[14] = molecular target: Glucocorticoid receptor (Homo sapiens) (UniProt P04150); test: qHTS assay for small molecule antagonists of glucocorticoid receptor signaling (AID 588533; active = well fitted inhibition curve with a large enough effect in the signal ratio, with a control signal flat, not every such curve was filed as active; the % refers to the signal ratio;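 note: cells stimulated with 2 nM dexamethasone as agonist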)
Outline: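 Antagonist-mode qHTS: compound titrations added to GRE-bla HeLa cells, then dexamethasone 2 nM final; 18 h, 37 C. CCF4 FRET fluorescence normalized to dexamethasone and DMSO; IC50 from Hill fit.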

[15] = qHTS assay for small molecule antagonists of peroxisome proliferator-activated receptor delta signaling (AID 588535; active = well fitted inhibition curve with a large enough effect in the signal ratio, with a control signal flat, not every such curve was filed as active; the % refers to the signal ratio;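 for max response: cells co-treated with a PPAR-delta agonist as stimulator during compound exposure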); settings: HEK293T PPARd-UAS-bla, beta-lactamase FRET ratio, 18 h; 460 nm channel
Outline: (§1)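 Beta-lactamase reporter read-out (405 nm excitation, 460/530 nm emission) after CCF4 loading for 2 hrs at RT. HEK293T PPAR-delta-UAS-bla cells, 2% charcoal/dextran FBS, compounds for 18 hrs at 37 C. Hill fit gave IC50 and efficacy.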

[16] = molecular target: Peroxisome proliferator-activated receptor delta (Homo sapiens) (UniProt Q03181); test: as above
Peroxisome proliferator-activated receptor delta (Homo sapiens), sequence (Q03181 whole entry, looked up): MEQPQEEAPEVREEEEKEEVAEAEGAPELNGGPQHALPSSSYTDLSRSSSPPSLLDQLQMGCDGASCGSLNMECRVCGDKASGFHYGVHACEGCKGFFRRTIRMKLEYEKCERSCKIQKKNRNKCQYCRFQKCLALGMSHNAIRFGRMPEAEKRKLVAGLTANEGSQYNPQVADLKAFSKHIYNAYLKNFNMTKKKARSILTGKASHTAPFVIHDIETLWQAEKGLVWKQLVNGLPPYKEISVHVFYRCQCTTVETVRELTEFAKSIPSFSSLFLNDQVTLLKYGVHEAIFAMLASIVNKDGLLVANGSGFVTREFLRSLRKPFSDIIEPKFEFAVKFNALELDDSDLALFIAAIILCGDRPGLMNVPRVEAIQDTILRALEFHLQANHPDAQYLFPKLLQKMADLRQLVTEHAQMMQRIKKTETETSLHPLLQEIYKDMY
Outline: as §1

Structure (SMILES)	Potency [1]	viability change [1] [%]	outcome [2]	Potency [3]	Potency [4]	Potency [5]	Potency [6]	Potency [7]	Potency [8]	Potency [9]	Potency [10]	Potency [11]	outcome [12]	activation [13]	Potency [14]	max response [15] [%]	outcome [16]
CSC(=N)N	inactive	-21.7	inactive	inactive	inactive	inactive	inactive	inactive	inactive	inactive	inactive	inactive	–	–	–	–	–
O=C(O)C1=CCCN(CCON=C(c2ccccc2)c2ccccc2)C1	inactive	4.51	inactive	inactive	inactive	inactive	inactive	inactive	inactive	inactive	inactive	inactive	–	–	–	–	–
CC(=O)NNC(=O)N1Cc2ccccc2Oc2ccc(Cl)cc21	inactive	-4.76	inactive	inactive	inactive	inactive	inactive	inactive	inactive	–	inactive	inactive	–	–	–	–	–
NCCNS(=O)(=O)c1cccc2c(Cl)cccc12	inactive	-10.5	inactive	inactive	inactive	inactive	inactive	inactive	inactive	inactive	–	inactive	–	–	–	–	–
Nc1ccc(N2C(=O)c3ccccc3C2=O)c(Cl)c1	inactive	-6.09	inactive	inactive	inactive	inactive	inactive	inactive	inactive	–	inactive	–	–	–	–	–	–
O=C(O)C1CCCNC1 (configuration not stated)	inactive	1.96	inactive	inactive	inactive	inactive	inactive	inactive	inactive	–	inactive	–	–	–	–	–	–
NCCCCN=C(N)N	inactive	-0.37	inactive	inactive	inactive	inactive	inactive	inactive	inactive	–	inactive	inactive	–	–	–	–	–
CNc1ncnc2c1ncn2[C@H]1C[C@H](OP(=O)(O)O)[C@@H](COP(=O)(O)O)O1	inactive	-10.4	inactive	inactive	inactive	inactive	inactive	inactive	inactive	inactive	inactive	–	–	–	–	–	–
N#CC(C#N)=C(N)/C(C#N)=C/c1ccc(O)cc1	inactive	1.78	inactive	inactive	inactive	inactive	inactive	inactive	inactive	inactive	inactive	–	–	–	–	–	–
N=C(N)SCCN	inactive	0.333	inactive	inactive	inactive	inactive	inactive	inactive	inactive	inactive	–	inactive	–	–	–	–	–
CN1CCN(c2nc3cc(C(F)(F)F)ccc3n3cccc23)CC1	inactive	3.07	inactive	inactive	inactive	inactive	inactive	inactive	inactive	–	–	inactive	–	–	–	–	–
CCN(CC)CCCCCCCCOC(=O)c1cc(OC)c(OC)c(OC)c1	inactive	6.3	inactive	inactive	inactive	inactive	inactive	inactive	inactive	–	inactive	–	–	–	–	–	–
CC1C(=O)N(C)C(=O)c2nc[nH]c21 (configuration not stated)	inactive	-0.209	inactive	inactive	inactive	inactive	inactive	inactive	inactive	inactive	inactive	–	–	–	–	–	–
CC(=O)C(C)=O	inactive	-3.11	inactive	inactive	inactive	inactive	inactive	inactive	inactive	–	inactive	–	inactive	6.3% (inactive)	inactive	5.57	inactive
N=C(N)SCCc1cnc[nH]1	inactive	-8.6	inactive	inactive	inactive	inactive	inactive	inactive	inactive	inactive	inactive	inactive	–	–	–	–	–
NCCCNCCCCNCCCN	inactive	-11.3	inactive	inactive	inactive	inactive	inactive	inactive	inactive	inactive	inactive	inactive	–	–	–	–	–
C[C@H](O)C(=O)C1=Nc2c(nc(N)[nH]c2=O)NC1	inactive	8.34	inactive	inactive	inactive	inactive	inactive	inactive	56.2 µM (active)	–	inactive	–	–	–	–	–	–
Cc1nc2c(OCc3ccccc3)cccn2c1CC#N	inactive	-7.51	inactive	inactive	inactive	inactive	inactive	inactive	inactive	inactive	inactive	inactive	–	–	–	–	–
O=C(O)c1cccnc1C(=O)O	inactive	1.3	inactive	inactive	inactive	inactive	inactive	inactive	inactive	inactive	–	inactive	–	–	–	–	–
O=C(O)C1=CCNCC1	inactive	7.14	inactive	inactive	inactive	inactive	inactive	inactive	inactive	inactive	inactive	inactive	–	–	–	–	–
Nc1ccc(CCNc2ncnc3c2ncn3C2OC(CO)C(O)C2O)cc1 (configuration not stated)	inactive	5.22	inactive	inactive	inactive	inactive	inactive	inactive	inactive	inactive	inactive	–	–	–	–	–	–
OC1(c2ccc(Cl)cc2)CCN(Cc2c[nH]c3ccccc23)CC1	inactive	-2.32	inactive	inactive	inactive	inactive	inactive	inactive	inactive	inactive	–	inactive	–	–	–	–	–
